Laboratory results from PubChem BioAssay AID2391 (Southern Research Specialized Biocontainment Screening …, 2010).
The whole screen tested about 310,000 compounds, of which about 410 (0.13%) were called active. About 2% were inconclusive and are not listed. No rule for the calls is given here. Not all results are given here. Results with a measured potency or affinity are listed apart.

Assay: RSV antiviral activity via CPE protection, HEp-2 cells, primary 10 µM value included (AID 2391)
Conditions: RSV-induced CPE inhibition, at 10 µM, active compounds read high

CPE inhibition, inactive:
Cc1ccc(OCc2cc(C(=O)NCc3cnn(-c4cccc(F)c4)c3)no2)cn1 -0.86%, Cc1nn(-c2ccccc2)c(C)c1/C=N/N1CCN(c2ccccc2)CC1 2.1%, Cc1nn(-c2ccccc2)c(C)c1/C=N/O 5.01%, CC(=O)N1c2ccccc2Nc2ccccc21 0.92%, CC(C)(C)C(=O)CC1(O)C(=O)N(Cc2ccccc2)c2ccccc21 (centres undefined) 1.23%, COc1cccc(NC(=O)CSc2nc3ccccc3nc2N2CCOCC2)c1 1.87%, Cc1cccc(NC(=O)CSc2nc3ccccc3nc2N2CCCC2)c1 43.3%, Cc1cc(C)cc(NC(=O)CSc2nc3ccccc3nc2N2CCCCC2)c1 -0.51%, COc1ccc(NC(=O)CSc2nc3ccccc3nc2N2CCCC2)cc1 5.07%, O=C(CCN1c2ccccc2Sc2ccccc21)OCC(=O)N1CCN(C(=O)c2ccco2)CC1 5.26%, Cc1cc(C)cc(NC(=O)c2ccc(CNc3c(N4CCCC4)c(=O)c3=O)cc2)c1 2.89%, CCOC(=O)/C(C#N)=C/c1c(N2CCN(C)CC2)nc2c(C)cccn2c1=O 1.42%, COc1ccc(NC(=S)N2CCN(c3ccccc3)CC2)c(OC)c1 3.36%, CC(Sc1n[nH]c(N)n1)C(=O)Nc1ccccc1-c1ccccc1 (centres undefined) -0.4%, OCC1(CCOc2ccccc2)CCN(Cc2ccncc2)CC1 -0.49%, CCOC(=O)C1(CCOc2ccccc2)CCN(Cc2cccn2-c2ncccn2)CC1 -2.95%, COc1cc(OC)c(OC)cc1/C=N/NC(=O)c1cccc(S(=O)(=O)N2CCOCC2)c1 0.2%, Cc1cccc(NC(=O)C2CCN(S(=O)(=O)c3ccc4c(c3)NC(=O)CO4)CC2)c1C 0.6%, O=C(c1cc2cc(Cl)ccc2[nH]1)N1CCN(C(=O)c2ccco2)CC1 1.05%, O=C(O)c1[nH]c2ccc(Cl)cc2c1CC(=O)N1CCN(C(=O)c2ccco2)CC1 0.74%, CCOc1ccc(-c2nnc3ccc(SCC(=O)N4CCCCC4)nn23)cc1 1.74%, CCOc1ccc(CNC(=O)CCCn2nc(C)c3c(C)n(-c4ccc(C)cc4)nc3c2=O)cc1 12.6%, COc1cccc(C(=O)NC(=S)Nc2ccc(Cl)c(C(=O)O)c2)c1 1.26%, Cc1ccc(Nc2c([N+](=O)[O-])cc(C(=O)N3CC(=O)Nc4ccccc43)cc2[N+](=O)[O-])c(C)c1 -0.4%, Cc1cccc(Nc2c([N+](=O)[O-])cc(C(=O)N3CC(=O)Nc4ccccc43)cc2[N+](=O)[O-])c1 3.38%, CCOc1cc(/C=C/c2nc3cc(C)c(C)cc3s2)ccc1OCC(=O)N1CCOCC1 15.4%, CCN1CCCC(CO)(Cc2ccccc2)C1 (centres undefined) -0.72%, Cc1nn(C)c(Cl)c1CN1CCCC(CO)(Cc2cccc(Cl)c2)C1 (centres undefined) 68.4%, Cn1cc(CN2CCCC(CO)(Cc3ccccc3)C2)cn1 (centres undefined) -1.49%, Cc1nn(C)c(Cl)c1CN1CCCC(CO)(Cc2ccccc2)C1 (centres undefined) 62.6%, O=C(COC(=O)c1ccc(F)cc1F)Nc1cccnc1Cl 1.68%, CSc1nc(N)c(NC(=O)c2ccc(Br)o2)c(=O)[nH]1 0.99%, CCOC(=O)c1c(C)[nH]c(C(=O)NCc2ccccn2)c1C -0.66%, COc1ccc(NC(=S)NCCc2c(C)[nH]c3ccc(OC)cc23)cc1 1.21%, COc1ccc(NC(=O)CCn2c(=O)c3cccn3c3ccccc32)cc1 3.29%, COc1ccc(NC(=O)CCn2c(=O)c3cccn3c3ccccc32)c(OC)c1 8.66%, C=CCCCCCCCCC(=O)NN 1.7%, Cc1cnc(NC(=O)Cc2c[nH]c3ccccc23)s1 3.89%, CCc1nnc(NC(=O)Cc2c[nH]c3ccccc23)s1 2.52%, C=C(C)C(=O)Nc1cccc(C2=NOC3(C2)C[C@H](C(N)=O)N(C(=O)c2ccccc2)C3)c1 (some centres undefined) 1.43%, NC(=O)[C@@H]1CC2(CC(c3cccc(NC(=O)COc4ccc(Cl)cc4)c3)=NO2)CN1C(=O)c1ccccc1 (some centres undefined) 15.3%, C/C=C(/C)C(=O)Nc1cccc(C2=NOC3(C2)C[C@@H](C(N)=O)N(C(=O)c2ccc(OC)cc2)C3)c1 (some centres undefined) 0.8%, NC(=O)[C@H]1CC2(CC(c3cccc(NC(=O)COc4ccc(Cl)cc4)c3)=NO2)CN1C(=O)c1ccc(Cl)cc1 (some centres undefined) -1.09%, C=CCn1c(-c2cccn(Cc3ccc(Cl)cc3Cl)c2=O)n[nH]c1=S 8.02%, CCCN1CCOC(CC(=O)Nc2ccc([N+](=O)[O-])cc2)C1=O (centres undefined) -1%, O=C(c1cccc(S(=O)(=O)N2CCCC2)c1)N1CCN(c2ncccn2)CC1 1.05%, CCOC(=O)C1CCN(C(=O)c2cccc(S(=O)(=O)N3c4ccccc4CC3C)c2)CC1 (centres undefined) 0.5%, CC1CN(C(=O)c2cccc(S(=O)(=O)Nc3ccc(Cl)cc3)c2)CC(C)O1 (centres undefined) 4.6%, CCC(OC(=O)c1ccco1)C(=O)NCc1ccc(OC)cc1 (centres undefined) 1.29%, O=C(O)/C(=C\c1cccc(F)c1)c1ccc(S(=O)(=O)N2CCCCC2)s1 3.11%, COc1ccc2nc(/C=N/NC(=O)[C@H](CCSC)NC(=O)OC(C)(C)C)ccc2c1 18.6%, COc1ccc2nc(/C=N/NC(=O)CCCCCNC(=O)OC(C)(C)C)ccc2c1 6.33%, CCC(C)[C@H](NC(=O)OC(C)(C)C)C(=O)N/N=C/c1cccc2nccnc12 (some centres undefined) 0.75%, Cc1ccc2cc(/C=N/NC(=O)[C@H](C)NC(=O)OC(C)(C)C)c(Cl)nc2c1 2.96%, C(=C/c1ccnc2nc(SC/C=C/c3ccccc3)nn12)/c1ccccc1 2.09%, Cc1cccc(CCNC(=O)c2nnc(Cc3ccc(Cl)cc3)o2)c1 2.96%, CNc1cc(C(F)(F)F)nc(-c2ccccn2)n1 -0.28%, COc1cc(OC)cc(C(=O)Nc2cccc3c2CCCC3)c1 -0.47%, C=CCn1c(=O)c2c3c(sc2n2c(Nc4ccccc4)nnc12)CCCC3 13.3%, O=C1OC(CCl)CN1Cc1ccc([N+](=O)[O-])cc1 (centres undefined) 0.81%, Cc1ccc(C)c(NC(=O)CN(C)C(=O)c2ccc(S(=O)(=O)N3CCCCCC3)cc2)c1 0.63%, Cc1ccccc1NCC(=O)N=Nc1c(O)[nH]c2ccc([N+](=O)[O-])cc12 0.48%, O=C(O)c1ccccc1N=Nc1c(O)[nH]c2ccc([N+](=O)[O-])cc12 1.41%, O=C(CNC(=O)c1ccco1)N=Nc1c(O)[nH]c2ccc(Br)cc12 7.48%, Cc1ccc(NCC(=O)N=Nc2c(O)[nH]c3ccc([N+](=O)[O-])cc23)cc1 2.27%, O=C(N=Nc1c(O)[nH]c2ccc([N+](=O)[O-])cc12)c1ccccc1Cl 3.59%, O=C(CNC(=O)c1ccc(Br)cc1)N=Nc1c(O)[nH]c2ccc([N+](=O)[O-])cc12 6.52%, Clc1cnc(N/N=C/c2ccco2)c(Cl)c1 5.1%, O=C(CC1C(=O)NCCN1Cc1ccoc1)NCc1cccc(OC(F)(F)F)c1 (centres undefined) -0.85%, CC(Sc1nnc(CNC(=O)c2ccco2)n1C)C(=O)Nc1nccs1 (centres undefined) -0.02%, CCN(CC(=O)NCc1ccc(F)cc1)C(=O)COc1ccc2ccccc2c1 1.64%, COC(=O)CSc1nnc(CNC(=O)c2ccccc2F)n1-c1ccc(F)cc1 1.47%, CSc1ccc(NC(=O)N2CCC(C(=O)c3ccc(F)cc3)CC2)cc1 8.24%, COc1ccc(S(=O)(=O)N2CCN(C(=O)c3ccc4ccccc4n3)CC2)cc1 3.49%, Cc1cc(C)c(NC(=O)CSc2nnc(CNC(=O)c3ccco3)o2)c(C)c1 -0.65%, Cc1cccc(-c2oc3ccccc3c2C#CCCCCO)c1 3.25%, COc1ccccc1-c1oc2ccccc2c1C#CCCO 3.39%, COc1cc(C2NC(C(=O)O)Cc3c2[nH]c2ccccc32)cc(OC)c1OC (centres undefined) 5.99%, CC(=O)Nc1nnc(SCC(=O)c2ccc(F)cc2)s1 1.4%, CCC(=O)Nc1nnc(SCC(=O)c2ccc3c(c2)Cc2ccccc2-3)s1 42.4%, Cc1c(NC(=S)Nc2ccc(Cl)cc2)c(=O)n(-c2ccccc2)n1C 2.83%, Cc1c(Cl)cccc1NC(=S)NCCN1CCOCC1 1.32%, COc1ccc(C(=O)COc2ccc3c(C)cc(=O)oc3c2)cc1 1.42%, COc1ccc(-c2nnc3c4ccccc4c(C)nn23)cc1S(=O)(=O)N1CCN(CCO)CC1 -0.91%, Cc1ccc(-c2nnc3c4ccccc4c(C)nn23)cc1S(=O)(=O)N1CCN(CCO)CC1 8.23%, Cc1nn2c(-c3ccc(S(=O)(=O)N4CCN(C)CC4)o3)nnc2c2ccccc12 -1.89%, Cc1ccc(-c2nnc3c4ccccc4c(C)nn23)cc1S(=O)(=O)N1CCN(C)CC1 0.37%, Cc1cc(NC(=O)CCC(=O)N(Cc2ccco2)C2(C(=O)NC3CCCC3)CCCCC2C)no1 (centres undefined) 2.17%, O=C(c1ccc(F)cc1)N1C2CCC1CC(O)(c1ccc(F)cc1)C2 (centres undefined) 0.65%
